Assay [1] can be described thus: Nuclear factor erythroid 2-related factor 2/antioxidant responsive element (Nrf2/ARE) small molecule agonists: qHTS cell viability counter screen in human keratinocytes (AID 1919968; active = well fitted curve in the direction sought with a large enough effect in the repeat runs; an effect the other way counts as inactive or inconclusive; also: nearly all actives have a fitted effect of over 55% in size). The method in brief:
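Fluorescence read-out from CellTiter-Fluor after 1 h at 37 C. Wells held HaCaT-derived ARE-luciferase reporter cells (1,500/well) treated 23 h with DMSO-dissolved compounds. Run in the same wells as the luciferase agonist read.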
In general terms: qHTS replaces the single test concentration by a dilution series.

A short description of assay [2]: Nuclear factor erythroid 2-related factor 2/antioxidant responsive element (Nrf2/ARE) small molecule agonists: luciferase reporter gene qHTS assay in human keratinocytes (AID 1919969; also: nearly all actives have a fitted effect of over 35% in size). (Reporter assays use an easily measured gene product as a stand-in for the process of interest.)
Assay [3] deals with Gonadotropin-releasing hormone receptor (Homo sapiens) (UniProt P30968). Briefly: Human gonadotropin-releasing hormone receptor (GnRHR) small molecule agonists, calcium flux assay in GnRHR-HEK293 cells (AID 1920063). Also: nearly all actives have a fitted effect of over 35% in size. Also: potency is read from the fitted curve at half-maximal effect. The method in brief: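 Calcium-dye fluorescence, Ex/Em=480/540, recorded every 1 sec over 3 min after compound addition to GnRHR-HEK293 cells. Cells had been seeded 18 hours earlier and dye-loaded for 1 hour at 37 C. Fifteen concentrations, triplicates.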
Gonadotropin-releasing hormone receptor (Homo sapiens), sequence (P30968 whole entry, looked up): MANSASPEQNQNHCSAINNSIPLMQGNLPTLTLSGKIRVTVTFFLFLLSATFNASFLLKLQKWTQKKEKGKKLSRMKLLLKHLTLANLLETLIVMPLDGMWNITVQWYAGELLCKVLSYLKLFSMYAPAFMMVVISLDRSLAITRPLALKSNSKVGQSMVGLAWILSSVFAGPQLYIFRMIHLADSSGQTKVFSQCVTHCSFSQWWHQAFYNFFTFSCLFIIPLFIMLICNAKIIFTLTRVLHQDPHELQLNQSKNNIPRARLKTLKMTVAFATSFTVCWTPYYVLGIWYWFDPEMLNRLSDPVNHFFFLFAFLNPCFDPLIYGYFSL
For orientation: Calcium assays in cells follow changes in intracellular calcium, usually with a dye or a luminescent sensor.

Assay [4] has as its target KiSS-1 receptor (Homo sapiens) (UniProt Q969F8). Briefly: Human kisspeptin (KISS1R) small molecule agonists, calcium flux assay in KISS1R-HEK293 cells (AID 1920064; active = well fitted curve in the direction sought with a large enough effect in the repeat runs; an effect the other way counts as inactive or inconclusive). The essentials: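 Calcium flux read-out: kinetic fluorescence at Ex/Em=480/540, 1 s intervals over 3 min, after pin-tool compound addition to dye-loaded KISS1R-HEK293 cells. Fifteen concentrations, triplicates.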

Assay [5] in a line: G protein-coupled receptor (GPCR) small molecule agonists, calcium flux assay: HEK293 wild type cell line counter screen (AID 1920065). The method in brief: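 Agonist mode; 18 h seeding at 37 C, 1 h dye load at 37 C; compounds pinned from DMSO, ATP as positive control; kinetic fluorescence 480/540 nm, 3 min, 1 s reads; 15 concentrations, triplicate.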
Assay [6] in a line: p53 small molecule agonists, cell-based qHTS assay with human liver microsomes (AID 1963577). The essentials: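 In this qHTS, p53 response-element beta-lactamase cells receive test compound together with a microsome/NADPH activating system (0.5 mg/mL final each) and are incubated 16 h at 37 C before LiveBLAzer fluorescence detection.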
The nature of assay [7]: p53 small molecule agonists, cell-based qHTS assay with rat liver microsomes (AID 1963578). The essentials:
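Agonist mode in p53RE-bla reporter cells, with compounds co-incubated 16 h at 37 C alongside 0.5 mg/mL rat liver microsomes and 0.5 mg/mL NADPH (final), followed by a 2 h LiveBLAzer detection step.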

The nature of assay [8]: p53 small molecule agonists, cell-based qHTS assay with human liver microsomes: qHTS cell viability counter screen (AID 1963579). Also: nearly all actives have a fitted effect of over 45% in size. The method in brief:
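Metabolically activated exposure: compounds, human liver microsomes and NADPH (0.5 mg/mL final apiece) were added to p53RE-bla cells seeded 5 h earlier, left 16 h at 37 C, and then assessed for viability by CellTiter-Glo luminescence.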

Assay [9] in a line: p53 small molecule agonists, cell-based qHTS assay with rat liver microsomes: qHTS cell viability counter screen (AID 1963580). Also: nearly all actives have a fitted effect of over 45% in size. The essentials:
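Cytotoxicity counter screen: intracellular ATP measured by CellTiter-Glo luminescence in the same wells as the beta-lactamase reporter read, on HCT-116 p53RE-bla cells exposed 16 h at 37 C to compounds with rat liver microsomes and NADPH, each 0.5 mg/mL final.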

Assay [10] in a line: p53 small molecule agonists, cell-based qHTS assay: qHTS cell viability counter screen (AID 1963581). Also: nearly all actives have a fitted effect of over 45% in size. The essentials:
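Cytotoxicity read-out: ATP-based luminescence (CellTiter-Glo, 30 min RT) measured in the same wells as the p53 reporter assay, HCT-116 p53RE-bla cells, 16 h compound exposure at 37 C.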

The nature of assay [11]: p53 small molecule agonists, cell-based qHTS assay (AID 1963582; active = well fitted activation curve with a large enough effect in the signal ratio in the repeat runs, not every such curve was filed as active; the % refers to the signal ratio). The method in brief:
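Fluorescence intensity read-out of a beta-lactamase reporter under a p53 response element. Cells were exposed to DMSO-dissolved compounds for 16 h at 37 C, then developed with FRET substrate for 2 h at RT.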

In assay [12] the target is 5-hydroxytryptamine receptor 2A (Homo sapiens) (UniProt P28223). The assay can be described thus: 5-hydroxytryptamine receptor 2A (HTR2A) small molecule antagonists, cell-based qHTS assay (AID 1963586). Also: nearly all actives have a fitted effect of over 45% in size. The essentials: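 CHO cells stably expressing human HTR2A were plated for 18 h at 37 C, then loaded with calcium dye for 1 h. Compounds were preincubated 5 min at room temperature before DOI (4 nM solution) was added. Kinetic fluorescence was read for 3 min.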
5-hydroxytryptamine receptor 2A (Homo sapiens), sequence (P28223 whole entry, looked up): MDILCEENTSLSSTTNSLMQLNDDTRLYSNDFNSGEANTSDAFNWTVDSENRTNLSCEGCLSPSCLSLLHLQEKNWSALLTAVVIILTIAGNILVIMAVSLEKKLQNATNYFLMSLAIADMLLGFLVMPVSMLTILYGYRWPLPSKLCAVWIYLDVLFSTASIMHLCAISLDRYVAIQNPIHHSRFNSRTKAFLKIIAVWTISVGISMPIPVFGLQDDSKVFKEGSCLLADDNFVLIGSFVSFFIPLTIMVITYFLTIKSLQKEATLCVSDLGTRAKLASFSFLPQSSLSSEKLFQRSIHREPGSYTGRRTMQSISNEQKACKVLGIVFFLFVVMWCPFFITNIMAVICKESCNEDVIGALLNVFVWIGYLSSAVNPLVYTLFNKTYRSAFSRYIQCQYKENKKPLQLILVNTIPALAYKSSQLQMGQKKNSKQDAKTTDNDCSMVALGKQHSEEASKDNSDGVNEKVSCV

Assay [13] has the same target. The assay can be described thus: 5-hydroxytryptamine receptor 2A (HTR2A) small molecule agonists, cell-based qHTS assay (AID 1963587). Also: nearly all actives have a fitted effect of over 30% in size. The method in brief:
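CHO cells stably expressing human HTR2A, plated 18 h, loaded with calcium dye 1 h at 37 C. Agonist mode: compounds added and intracellular calcium fluorescence recorded kinetically for 2 min at 1 sec intervals.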

In assay [14] the target is Muscarinic acetylcholine receptor M1 (Homo sapiens) (UniProt P11229). The assay can be described thus: Cholinergic receptor muscarinic 1 (CHRM1) small molecule agonists, cell-based qHTS assay (AID 1963589). Also: nearly all actives have a fitted effect of over 35% in size. Also: potency is read from the fitted curve at half-maximal effect. The method in brief:
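Calcium flux read-out: kinetic fluorescence at 1 sec intervals after pin-tool compound addition to dye-loaded CHRM1-CHO cells (human M1). Agonist mode; 15 concentrations tested in triplicate independent runs.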

The nature of assay [15]: cAMP Responsive Elements (CRE) small molecule agonists, cell-based qHTS assay (AID 1963590). The essentials:
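Beta-lactamase reporter readout: LiveBLAzer B/G FRET substrate, 2 h at room temperature, added after 3 h compound treatment of CRE-bla HEK 293T cells at 37 C/5% CO2.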

The nature of assay [16]: cAMP Responsive Elements (CRE) small molecule antagonists, cell-based qHTS assay (AID 1963591; active = well fitted inhibition curve with a large enough effect in the signal ratio in the repeat runs, not every such curve was filed as active; the % refers to the signal ratio). The method in brief:
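HEK293T CRE-bla; 18 h preincubation; compound pin-transfer; NKH477 0.25 uM final, 3 h, 37 C; LiveBLAzer FRET substrate 2 h RT.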

The target in assay [17] is Beta-2 adrenergic receptor (Homo sapiens) (UniProt P07550). Briefly: Adrenergic beta2 receptor (ADRB2) small molecule antagonists, cell-based qHTS assay (AID 1963592). Also: series mostly up to about 92 µM; nearly all actives have a fitted effect of over 50% in size. The method in brief: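 Assay format: CHO-ADRB2 cells, 18-20hr seeding at 37C/5% CO2, then compound plus 1nM isoproterenol agonist mix for 0.5hr RT. Homogeneous time-resolved fluorescence cAMP detection after 1hr, expressed as 665/615 nm ratio.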
Beta-2 adrenergic receptor (Homo sapiens), sequence (P07550 whole entry, looked up): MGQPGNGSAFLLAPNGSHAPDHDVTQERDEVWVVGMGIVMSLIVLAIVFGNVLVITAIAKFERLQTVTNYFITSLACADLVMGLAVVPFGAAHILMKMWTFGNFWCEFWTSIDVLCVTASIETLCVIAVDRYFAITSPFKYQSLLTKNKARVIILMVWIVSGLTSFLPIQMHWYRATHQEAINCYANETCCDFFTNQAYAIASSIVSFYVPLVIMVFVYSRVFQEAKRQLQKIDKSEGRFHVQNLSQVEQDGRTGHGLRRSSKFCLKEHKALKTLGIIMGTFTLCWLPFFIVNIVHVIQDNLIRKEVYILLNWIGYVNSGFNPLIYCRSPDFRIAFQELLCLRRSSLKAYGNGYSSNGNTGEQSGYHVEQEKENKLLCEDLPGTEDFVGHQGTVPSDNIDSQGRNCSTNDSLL

Assay [18] concerns the target D(2) dopamine receptor (Homo sapiens) (UniProt P14416). Briefly: Dopamine D2 receptor (DRD2) small molecule agonists, cell-based qHTS assay (AID 1963594). Also: nearly all actives have a fitted effect of over 35% in size. The method in brief:
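HEK293 cells stably expressing human DRD2, pre-treated with PDE inhibitor Ro20-1724 (0.1 mM final) and compound 10 min at room temperature, then stimulated with NKH477 (200nM […]) for 30 min. cAMP read by HTRF (665/620 nm).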

Assay [19] shares this target. Briefly: Dopamine D2 receptor (DRD2) small molecule antagonists, cell-based qHTS assay (AID 1963595; active = well fitted inhibition curve with a large enough effect in the signal ratio in the repeat runs, with a control signal flat; the % refers to the signal ratio). The essentials: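 Stable D2 receptor HEK293 line, 24 h after seeding. Compound preincubated 10 min, then quinpirole (12 nM) with forskolin analogue NKH477 (200 nM), 30 min, room temperature. Detection by time-resolved FRET of cAMP.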
Assay [20] concerns the target Muscarinic acetylcholine receptor M1 (Homo sapiens) (UniProt P11229). The assay can be described thus: Cholinergic receptor muscarinic 1 (CHRM1) small molecule antagonists, cell-based qHTS assay (AID 1963588). Also: nearly all actives have a fitted effect of over 40% in size. The method in brief:
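Compounds were tested at 15 concentrations in three independent runs. Dye-loaded CHRM1-CHO cells were exposed 5 min at room temperature before stimulation by acetylcholine added at 50nM. Intracellular calcium was read kinetically on FDSS for 3 min.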

This is an account of results in PubChem BioAssay (Tox21).

Values without a mark were called inactive. Records with an inconclusive call do not appear. Active and inactive are the calls of the source. Unless noted, calls follow the shape of the full dose curve.
% is scaled to controls: 0 for no effect and ±100 for the full control effect.

D(2) dopamine receptor (Homo sapiens), sequence (P14416 whole entry, looked up): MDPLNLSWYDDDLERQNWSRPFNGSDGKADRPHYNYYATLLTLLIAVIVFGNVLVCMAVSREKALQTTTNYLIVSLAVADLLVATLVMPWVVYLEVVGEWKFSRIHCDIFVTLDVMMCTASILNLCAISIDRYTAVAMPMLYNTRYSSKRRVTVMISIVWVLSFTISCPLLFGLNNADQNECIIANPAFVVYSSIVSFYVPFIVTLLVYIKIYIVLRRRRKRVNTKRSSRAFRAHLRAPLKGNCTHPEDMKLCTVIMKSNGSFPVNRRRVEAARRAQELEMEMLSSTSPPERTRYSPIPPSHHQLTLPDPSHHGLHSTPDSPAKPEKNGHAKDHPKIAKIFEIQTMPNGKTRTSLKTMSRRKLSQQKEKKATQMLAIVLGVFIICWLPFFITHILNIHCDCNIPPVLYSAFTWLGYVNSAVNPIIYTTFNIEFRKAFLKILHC
KiSS-1 receptor (Homo sapiens), sequence (Q969F8 whole entry, looked up): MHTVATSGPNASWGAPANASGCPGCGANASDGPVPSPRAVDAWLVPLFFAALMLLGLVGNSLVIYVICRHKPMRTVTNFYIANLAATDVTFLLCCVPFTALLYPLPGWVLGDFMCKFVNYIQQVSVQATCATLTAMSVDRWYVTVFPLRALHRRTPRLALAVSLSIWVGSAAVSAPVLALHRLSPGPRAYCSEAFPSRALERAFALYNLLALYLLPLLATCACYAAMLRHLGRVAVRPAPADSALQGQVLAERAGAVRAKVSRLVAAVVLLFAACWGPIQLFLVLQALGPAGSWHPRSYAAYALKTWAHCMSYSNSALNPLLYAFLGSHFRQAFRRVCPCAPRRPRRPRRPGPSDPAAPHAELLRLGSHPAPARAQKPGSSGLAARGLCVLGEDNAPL
Muscarinic acetylcholine receptor M1 (Homo sapiens), sequence (P11229 whole entry, looked up): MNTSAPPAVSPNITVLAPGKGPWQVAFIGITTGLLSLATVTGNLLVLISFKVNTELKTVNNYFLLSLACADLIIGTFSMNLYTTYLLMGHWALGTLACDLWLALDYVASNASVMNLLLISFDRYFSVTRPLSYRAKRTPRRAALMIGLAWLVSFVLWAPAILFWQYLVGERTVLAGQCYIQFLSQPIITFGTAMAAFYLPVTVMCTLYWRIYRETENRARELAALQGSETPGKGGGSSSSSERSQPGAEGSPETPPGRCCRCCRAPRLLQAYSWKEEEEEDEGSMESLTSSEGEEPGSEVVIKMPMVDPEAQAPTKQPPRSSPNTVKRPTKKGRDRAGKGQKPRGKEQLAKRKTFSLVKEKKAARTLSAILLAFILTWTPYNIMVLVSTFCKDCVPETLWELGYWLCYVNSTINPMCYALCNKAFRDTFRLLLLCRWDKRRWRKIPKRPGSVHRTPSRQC

Take `C[N+]1(CC2COC(c3ccccc3)(c3ccccc3)O2)CCCCC1` (centres undefined): the activity change, negative = cytotoxicity was -0.244% [at 19 µM] in assay [1], -12% [at 13.5 µM] in assay [8], 4.65% [at 13.5 µM] in assay [9] and -20.9% [at 13.5 µM] in assay [10]. Besides, in assay [2], the activity, positive = activation was -7.02% [at 19 µM]. For the same compound, the activity change in assay [3] is -0.634% [at 11.8 µM, hits give high values]. Also, the activation is -1.44% [at 15.8 µM] in assay [4]; 0.724% [at 11.8 µM] in [5]; 0.35% [at 13.5 µM] in assay [6]; -0.64% [at 13.6 µM] in assay [7]; 0.97% [at 13.5 µM] in assay [11]; -9.9% [at 15.9 µM] in assay [13]. Besides, the activation in assay [14] is 10.6% [at 15.8 µM]; in [15], -0.37% [at 19 µM]; in assay [18], -6.08% [at 19 µM]. For the same compound, the activity, negative = inhibition in assay [12] was -7.46% [at 12.7 µM]. The figures for the activity change, negative = inhibition in assay [16] and in [17] were 1.85% [at 18.9 µM] and -7.43% [at 19 µM], respectively.
For `C=CC(=O)OCC[N+](C)(C)C`, the Potency entry in [1], in assay [2], in assay [6], in [7], in assay [8] and in [9] was “inactive” each time. The Potency entry in assay [10], in [11], in [12], in [13], in assay [15] and in assay [16] was “inactive” each time. The Potency result in [17], in [18] and in assay [19] was “inactive” each time. Moreover, the Potency in assay [3] is 438 nM (active); in assay [14] it was 43.8 nM (active). The result in assay [4] and in [5] was inactive.
For `OCCN1CN(CCO)CN(CCO)C1`, the Potency entry in [1], in [2], in assay [3], in assay [6], in assay [7] and in assay [8] was “inactive” throughout. For the same compound, the Potency result in assay [9], in assay [10], in [11], in assay [12], in assay [13] and in assay [20] was “inactive” throughout. Besides, the Potency result in assay [15], in assay [17], in assay [18] and in assay [19] was “inactive” in each case. Also, the result in assay [4] and in [5] was inactive.
Turning to `O=CN1CCOCC1`, the Potency entry in assay [1], in assay [2], in assay [3], in assay [6], in [7] and in assay [8] was “inactive” throughout. Further, the Potency entry in [9], in assay [10], in assay [11], in assay [12], in assay [13] and in assay [14] was “inactive” in each case. The Potency result in assay [15], in assay [16], in assay [17], in [18] and in [19] was “inactive” in each case. The outcome in assay [4] and in assay [5] was inactive.
For `CCO[Si](OCC)(OCC)OCC`, the Potency entry in [1], in assay [2], in assay [3], in assay [6], in assay [7] and in assay [8] was “inactive” throughout. Moreover, the Potency result in [9], in assay [10], in assay [11], in assay [12], in assay [13] and in [14] was “inactive” each time. The Potency result in [15], in [16], in assay [17], in [18] and in assay [19] was “inactive” in each case. Also, the outcome in [4] and in assay [5] was inactive.
Regarding `CCCCCC(C)N` (centres undefined), the Potency result in [1], in [2], in assay [3], in assay [6], in assay [7] and in assay [8] was “inactive” in each case. For the same compound, the Potency entry in assay [9], in assay [10], in [11], in [12], in assay [13] and in assay [14] was “inactive” each time. Besides, the Potency entry in assay [15], in [16], in [17] and in [18] was “inactive” in each case. Also, the outcome in assay [4] and in [5] was inactive.
Regarding `CCC(CO)(CO)[N+](=O)[O-]`, the Potency entry in assay [1], in assay [2], in assay [3], in assay [6], in assay [7] and in assay [8] was “inactive” in each case. Besides, the Potency entry in assay [9], in assay [10], in [11], in assay [12], in [13] and in assay [20] was “inactive” in each case. Besides, the Potency result in assay [15], in assay [16], in [17] and in [18] was “inactive” throughout. Further, the result in assay [4] and in assay [5] was inactive.
